Only some compounds are listed: those with a hit (about 2.8% of all), similar ones and a draw of the others.
HIF-2a block – inhibitors of HIF-2a; 786-0 RCC cells HIF-2a reporter, luciferase luminescence, overnight; inhibition, % at 18.8 µM; 0.72% of 360,000 active; AID 624352;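 active = inhibition of the luminescence signal of 40% or more relative to plate controls, in a single-dose primary screen at 18.75 µM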
TRPM1 prom inh – reduces MITF-dependent TRPM1 promoter luciferase signal; SK-MEL-5 TRPM1 promoter luciferase, 24 h; inhibition, % at 12.5 µM; 0.83% of 330,000 active; AID 488899;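 active = mean inhibition across replicates of 60% or more, whatever share of single replicates reaches that level; inconclusive = some that reach 60%, reason not given; inactive = mean inhibition across replicates below 60%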
CF NFkB block – blocks PAF-induced NF-kB reporter in cystic fibrosis cells; inhibition, % at 5 µM; KKLEB NF-kB-GFP reporter, GFP fluorescence overnight; 0.86% of 360,000 active;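 active = at least 50% inhibition at 5 µM, scaled per plate between neutral and stimulator controls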;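 also: PAF is a Pseudomonas aeruginosa culture filtrate used as stimulus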
Shn3 3UTR inh – reduces Shn3 3'UTR luciferase signal in osteoblasts; Clone20 osteoblast Shn3 3'UTR firefly luciferase, 24 h; inhibition, % at 12.5 µM; 0.52% of 360,000 active;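 active = mean inhibition of at least 75% with every replicate also reaching 75%; inconclusive = mean inhibition at least 75% but some replicate below; inactive = mean inhibition below 75%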
Peg3 promoter – Peg3 promoter activity inhibition | inhibition, % at 20 µM | 1.7% of 360,000 active | HeLa PEG-Prom luciferase reporter, luminescence, overnight;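 active = inhibition of at least 50% at 20 µM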
KKLEB cytotox – counter-screen for CF NF-kB inhibitors: cytotoxicity | KKLEB CF airway cells viability, ATPlite luminescence, overnight; active compounds read low; cells stimulated with P. aeruginosa culture filtrate | activity change (cytotoxicity), % at 5 µM | 0.36% of 360,000 active | AID 602141;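 active = corrected activity change at or below -50% at 5 µM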
Hits are given with their value; i = inactive; ? = inconclusive; nt = not tested or not shown; ! = not active in a repeat.

SMILES	HIF-2a block	TRPM1 prom inh	CF NFkB block	Shn3 3UTR inh	Peg3 promoter	KKLEB cytotox
COc1ccccc1NC(=O)c1ccc2c(c1)C(=O)N(Cc1ccco1)C2=O	i	i	i	i	i	i
O=C(Nc1cc(F)ccc1F)C1CCCN(c2ncnc3c2nc2n3CCCCC2)C1 (stereo not given)	i	i	i	i	51.7	i
[O-][n+]1c2ccccc2c2n1CCN1CCOC21c1ccc(Cl)cc1 (stereo not given)	i	i	i	i	i	i
CN(C)S(=O)(=O)c1cc(NC(=O)CNCc2ccc(F)cc2)ccc1Cl	i	i	i	i	i	i
Cn1c2c(c(=O)n(C)c1=O)C(C(F)(F)F)(C(F)(F)F)N=C(CCC1CCCCC1)N2	i	i	i	i	57.9	i
COc1cccc(NC(=O)CN(C)C(=O)c2cc(-c3cccc(Br)c3)nc3ccccc23)c1	i	i	i	i	71	i
CC(C)(C)c1ccc(-n2nc(C#N)c(Cl)cc2=O)cc1	92	98	91	98	104	-101
Cc1nn(CCc2nn[nH]n2)c2nc(-c3ccc(C4CCCCC4)cc3)cc(C(F)(F)F)c12	i	i	76	i	i	-57
C=CCOC(=O)/C=C/C(=O)NC(N)=O	i	i	i	i	i	i
COc1ccc2c(CC(=O)OCC(=O)N(C)c3c(N)n(Cc4ccccc4)c(=O)[nH]c3=O)coc2c1	i	i	i	94	i	i
O=C(Nc1ccccc1-c1ccccc1)c1ccc(Cl)c([N+](=O)[O-])c1	i	i	i	i	94	i
COC(=O)N1C(=O)[C@](c2ccccc2)(C(C)C)N1C(=O)OC	i	i	i	i	i	i
COc1ccc(CC(N)c2csc(Nc3ccc(C(=O)c4ccccc4)cc3)n2)cc1 (stereo not given)	i	nt	i	i	65.7	i
CC[C@]12c3[nH]c4ccc(Cl)cc4c3CCN1C(=O)[C@@H](CC(=O)NC/C=C(\C)CCC=C(C)C)C[C@@H]2C(=O)N1CCN(C(=O)C2CC2)CC1	i	i	i	i	60	i
Oc1cccc(-c2nnc(-c3cccc(O)c3)nn2)c1	i	i	i	i	i	-60
CCCCCC(=O)Nc1ccc(N2CCOCC2)c(S(=O)(=O)Nc2ccc(OC)cc2)c1	i	i	i	i	i	i
O=C(CCC1CCN(C(=O)c2ccco2)CC1)NCc1ccc(F)cc1	i	i	i	i	i	i
O=C(CCCCCNC(=O)N1CCn2c1nc1ccccc12)NCc1ccc(F)cc1	i	i	i	i	i	i
OCC1CCCN(C(=S)Nc2ccc(Nc3ccccc3)cc2)C1 (stereo not given)	i	i	i	i	i	i
Cc1cnc(C(=O)OCC(=O)Nc2ccc(OCc3ccccc3)cc2)cn1	i	i	i	i	i	i
NC1=NC(=O)/C(=C/c2ccccc2OCC(=O)Nc2ccc(F)cc2)S1	i	i	i	i	i	i
CCc1sc(C(=O)NCCCn2ccnc2)cc1Br	i	i	i	i	i	i
O=C(Nc1ccccn1)c1ccc(-c2ccccc2)cc1	i	i	i	i	i	-54.6
COc1ccc(-n2c(SCC(C)=O)nc3sc(C)c(C)c3c2=O)cc1	i	i	i	i	i	i
c1ccc(-c2cccc(-c3ccccn3)n2)nc1	i	i	i	88	i	i
SMILES	HIF-2a block	TRPM1 prom inh	CF NFkB block	Shn3 3UTR inh	Peg3 promoter	KKLEB cytotox
NC(c1csc(Nc2ccc(C(=O)c3ccccc3)cc2)n1)C1CCCCC1 (stereo not given)	i	nt	i	i	97.3	i
CCOC(=O)c1[nH]c2cc3c(cc2c1NC(=O)CN1CCc2ccccc2C1)OCO3	i	i	i	i	68	i
c1cc(SC2CCCCC2)cc(-c2nc3cnccn3c2NC2CCCCC2)c1	i	i	73	i	95	-55
O=C(COC(=O)CN1C(=O)C(=O)c2ccccc21)OCN1C(=O)c2ccccc2C1=O	i	i	i	i	i	i
COc1ccc(C(C#N)=C2C=CC(=NO)C=C2)cc1	i	i	i	i	i	i
CC(C)[C@H](NC(=O)c1ccccc1)C(=O)OCC(=O)Nc1ncc(Cl)cc1Cl	i	i	i	i	i	i
COc1cccc(OCCn2cc(C(C)=O)c3ccccc32)c1	i	i	i	87	i	i
COC(=O)C1=C(C)NC2=C(C(=O)CCC2)C1c1ccc(-c2ccsc2C(=O)OC)o1 (stereo not given)	i	i	i	i	i	i
COc1ccc(CCNc2c(C)c(C)nc3ncnn23)cc1	i	i	i	81	i	i
Cc1cccc(NC(=O)Cn2cc(C(=O)C3CC3)c3ccccc32)c1C	i	i	i	87	i	i
CC(C)(C)c1nnc(N/N=C/c2ccccc2O)n(N)c1=O	i	i	i	90	i	i
CN(C)CCCN1c2ccccc2Sc2ccc(Cl)cc21	i	i	i	i	75.4!	i
CC(=NNC(=S)N1CCN(c2ccccn2)CC1)c1ccccn1	i	i	i	i	i	i
CC(C)OC(=O)C1=C(N)N2C(=O)CSC2=C(C(=O)OC(C)C)C1	i	i	i	i	52	i
COc1ccc(C(=O)c2sc(Nc3ccccc3)nc2N)cc1	i	i	i	i	i	i
CCc1ccc2c(c1)NC(=O)C2(C)Cc1cccc(F)c1 (stereo not given)	i	nt	i	i	i	i
CCCCNc1nc(N)nc(-c2cc(Cl)ccc2O)n1	i	i	82.5	i	i	i
COc1ccc(C(CCNCc2ccc(N(C)C)cc2)c2ccccc2)cc1 (stereo not given)	i	i	i	i	107	i
O=C(Nc1cccc2nsnc12)c1cc2c(cc1Cl)Sc1nccn1S2(=O)=O	i	i	i	i	i	i
O=c1[nH]cnc(O)c1C(c1ccc([N+](=O)[O-])cc1)c1c(O)nc[nH]c1=O	i	i	i	i	i	i
Oc1ccc(C[C@@H]2CNCCN2CCC23CC4CC(CC(C4)C2)C3)cc1	i	i	i	i	51	i
OCCNc1nc(Nc2ccc(Cl)cc2)nc(N2CCCC2)n1	i	i	i	87	i	i
CCc1ccc(/C=C2/SC(=S)N(CCCC(=O)Nc3cccc(C(=O)O)c3)C2=O)cc1	i	nt	i	i	i	i
CCSc1nnc(NC(=O)c2ccc3c(c2)OCO3)s1	i	i	i	i	i	i
CC[C@]12c3[nH]c4ccc(Cl)cc4c3CCN1C(=O)[C@@H](CC(=O)NCc1cccc(C(F)(F)F)c1)C[C@@H]2C(=O)N1CCN(C(=O)C2CC2)CC1	i	i	i	i	52	i
CCOC(=O)c1sc(NC(=O)CN2C(=O)C3CC=CCC3C2=O)nc1C (stereo not given)	i	i	i	i	89	i
Cc1ccc(C)c(S(=O)(=O)N2CCN(C(=O)c3cccnc3)CC2)c1	i	i	i	i	i	i
